Shiga inhibitor: inhibitors of Shiga toxin in Vero cells; AID 2315; inhibition, % at 38.7 µM; Vero cells, Shiga toxin protein synthesis inhibition reporter; 290,000 tested, 9.2% active; in the data active means inhibition mostly above about 28%, no sharp cut-off; inactive means mostly below about 43%; further: 0% is about no effect
Marburg entry inh: inhibitors of Marburg virus binding or cell entry | Potency, µM (highest dose often 37.8 µM), for inactives: top-dose activity change, negative = inhibition, usual class: inhibitors | Marburg virus pseudotyped entry inhibition, cell reporter | 300,000 tested, 1.8% active | AID 540276; calls by dose curve; tested in HEK293 cells; further: potency means the concentration at half of the fitted maximal effect; on the % scale 0 is the no-effect control and ±100 the full control effect
Pf growth 48h: inhibits P. falciparum growth in the first generation, 48 h | AID 504832 | Potency, µM (highest dose often 28.7 µM), for inactives: top-dose activity change, negative = inhibition, actives largely listed as inhibitors | 310,000 tested, 5.9% active | P. falciparum luciferase growth in erythrocytes, 48 h; further: potency means the concentration at half of the fitted maximal effect; on the % scale 0 is the no-effect control and ±100 the full control effect
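Compounds are pin-transferred into medium, infected erythrocytes (2% hematocrit, 0.1% parasitemia final) are added, and plates sit one parasite generation at 37 C in 5% CO2. Detection reagent is then added and luminescence measured.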
Cycloheximide cs: affects cycloheximide protein synthesis inhibition readout, counter-screen; cell reporter, cycloheximide protein synthesis inhibition counterscreen; max response, %; 300,000 tested, 12% active; in the data active means max response mostly above about 13%, no sharp cut-off; inactive means mostly below about 14%; further: read at 38.3 µM for the half of the compounds with a filed dose; 0% is about no effect
Lassa entry inh: blocks Lassa virus binding to or entry into cells; Lassa virus pseudotype entry inhibition, cell reporter; 300,000 tested, 1.2% active; Potency, µM (titrated, usually from 37.9 µM), inactives show at the highest dose activity change, negative = inhibition, most hits filed as inhibitors; calls by dose curve; tested in HEK293 cells; further: potency means the concentration at half of the fitted maximal effect; on the % scale 0 is the no-effect control and ±100 the full control effect; nearly all actives have a fitted effect of over 50% in size
Pf growth 96h: P. falciparum growth inhibition at 96 hour, primary screen for plastid delayed-death inhibitors; Potency, µM (titrated, usually from 28.7 µM), without a hit: at the highest dose activity change, negative = inhibition, most hits filed as inhibitors; P. falciparum luciferase reporter growth, 96 h; AID 504834; 320,000 tested, 6.9% active; further: potency means the concentration at half of the fitted maximal effect; on the % scale 0 is the no-effect control and ±100 the full control effect
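Delayed-death screen, second-generation endpoint: infected erythrocytes, 2% hematocrit, 0.05% parasitemia final; 96 hours at 37 C, 5% CO2; luciferase detection reagent; luminescence decrease equals reduced growth.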
* hit, by the source's call; i = inactive; ? = inconclusive; / = no result shown; + = active, no number; [ ] = dose if it differs, or a comment. The list is not random: actives were taken first. Their share in the collection is about 19%. Unless noted, the call rests on the fitted dose curve; in most records, active means well fitted inhibition curve with a large enough effect; inconclusive means small, poorly fitted or top-dose-only effect, or another doubt; inactive means no such curve, though single readings can be large or run the other way.

SMILES	Shiga inhibitor	Marburg entry inh	Pf growth 48h	Cycloheximide cs	Lassa entry inh	Pf growth 96h
COc1ccc([C@@H]2CC(=O)c3c(O)cc(O)cc3O2)cc1O	/	?	-7%	/	/	43%
Cc1cc(NC(=O)COc2cccc3cccnc23)no1	+	/	?	33*	/	-21%
Cc1cccc2c(N)c3c(nc12)CCCC3 (tested in a mixture with another compound)	8	/	4.7µM*	5	/	?
O=[N+]([O-])c1cc(S(=O)(=O)Nc2cccc(C(F)(F)F)c2)ccc1-n1nnc2ccccc21	33	-28%	-5%	2	-20%	/
O=C(CC1Nc2ccccc2NC1=O)NCC1COc2ccccc2O1 (configuration not stated)	14	11%	12µM*	9	-3%	11%
C/C=C/c1ccc(O)c(OC)c1	/	/	9%	/	/	?
Oc1ccc(-n2nnnc2SCc2ccccc2Br)cc1	-6	?	?	1	?	13µM*
CCOc1cc(C2NC(=O)NC(C)=C2C(=O)OC(C)CC)cc(Br)c1O (configuration not stated)	10	?	-24%	1	?	-16%
Cc1cccn2cc(-c3ccc(Cl)cc3)nc12	62*	?	16%	45*	?	388%
O=C(c1cc(-c2cccc(Cl)c2)on1)N1CCCCC1	/	?	/	/	2%[46.1 µM]	/
Cc1c(C(=O)Oc2ccc(F)cc2)sc2ncn(Cc3cccc(F)c3)c(=O)c12	-2	?	3%	-4	11%	11%
C=CCOC(=O)NC(c1ccc(F)c(F)c1)C(C(=O)CCl)C(=O)OC (configuration not stated)	/	-20%[14.2 µM]	/	/	?	/
C=CCN1C(=O)CSc2ccc(C(=O)NCCC3=CCCCC3)cc21	-5	?	/	5	7.3µM*	2%
COc1ccc(S(=O)(=O)NCc2ccco2)cc1-c1nnc2c3ccccc3c(C)nn12	43	0%	12µM*	40*	-12%	?
O=C(CCSc1ccc(Cl)cc1)N1CCN(c2ncccn2)CC1	38	?	8%	17*	?	-9%
CC1CCN(C(=O)c2cc(-c3ccc(Cl)c(Cl)c3)on2)CC1	20	-2%	7%	1	?	?
COc1ccc(NC(=O)C2CCN(C(=O)Cc3ccccc3)CC2)c(OC)c1	1	-1%[46.1 µM]	17%	-3	-1%	11%
Fc1ccc(OCCOCCOc2cccc3[nH]ccc23)cc1	21	/	?	-1	/	-30%
CCCCC1(C)OC(=O)C(=Cc2c[nH]c3ccccc23)C(=O)O1 (configuration not stated)	-8	-7%[46.1 µM]	17%	-2	-10%	57%
Cn1cc(SCC(=O)Nc2ccc3c(c2)OCCO3)c2ccccc21	63*	/	28%	24*	/	33%
CCC(C)(C)n1nnnc1C(c1cc2ccc(OC)cc2[nH]c1=O)N1CCc2ccccc21 (configuration not stated)	-8	?	5.2µM*	19	-14%	32%
COc1cc(OC)cc(C(=O)NC(C(=O)Nc2ccc3nc(C)sc3c2)C(C)C)c1 (configuration not stated)	/	/	3.3µM*	/	/	6.6µM*
CCC1(c2ccccc2)C(=O)N(COC)C(=O)N(COC)C1=O	3	/	-5%	-3	/	-28%
Oc1cccc(-c2nc3ccccc3s2)c1	43*	7.1µM*	154%	24*	?	-6%
Cc1cc(C)cc(-n2cnc3cc(C(=O)NCCc4ccccc4)ccc32)c1	/	/	/	/	3%[46.1 µM]	/
SMILES	Shiga inhibitor	Marburg entry inh	Pf growth 48h	Cycloheximide cs	Lassa entry inh	Pf growth 96h
CN(CC(=O)NC(=O)NCc1ccco1)Cc1nc2ccccc2c(=O)[nH]1	-8	3%	-6%	-2	-2%	15%[5.75 µM]
Cc1ccc2nc(NC(=O)C3CCCN(S(=O)(=O)c4cccc5nsnc45)C3)sc2c1 (configuration not stated)	27	?	10µM*	25*	?	?
Cc1cc2nc(-c3ccc(SCc4ccc(C(=O)O)cc4)nc3)[nH]c2cc1C	45*	5.6µM*	?	37*	?	2%
CCN(CC)c1ccc(/C=N/Nc2nc(C)cc(=O)[nH]2)c(O)c1	46	0.52µM*	1.9µM*	9	0.82µM*	1.9µM*
O=c1cc(-c2ccccc2)nc2cc(-c3ccco3)[nH]n12	44	/	6%	18*	/	?
O=C(NCCCn1ccnc1)c1ccc(S(=O)(=O)N2CCOCC2)cc1	-13	-26%	6%	-3	-12%	12%
CCCN(c1ccccc1F)S(=O)(=O)c1cc(-c2cc(C)no2)ccc1OC	-4	/	?	7	/	15µM*
Cc1ccc(NC(=O)c2cncc(Br)c2)nc1	79*	?	102%	28*	-33%[46.1 µM]	162%
O=[N+]([O-])c1ccccc1/C=N/n1c(C(F)(F)F)n[nH]c1=S	10	18%[46.1 µM]	2%	4	13%	34%
Cc1ccc(SCc2cc(=O)[nH]c(SCC(=O)Nc3cc(Cl)ccc3Cl)n2)cc1	16	?	6%	-1	2%[46.1 µM]	7%
O=C(Nc1cnn(Cc2ccccc2)c1)c1cc2nc(-c3ccco3)cc(C(F)(F)F)n2n1	-5	-20%	?	-5	3%	12µM*
COC(=O)N/N=C/c1cc(C)n(-c2ccccc2)c1C	+	-1%	15%	24*	2%	-5%
O=C(Cc1ccccc1Cl)N/N=C/c1cccnc1	-25	/	-4%	1	/	2%
CN(C)CCC#CC(O)(c1ccccc1)c1ccccc1	-9	?	12µM*	-2	-3%	?
CC(C)(C)S(=O)(=O)c1ccc2nc3c(n2c1)CCCC3	-5	-9%[46.1 µM]	1%	-2	-2%	90%
O=C(CSc1nc(CCC2CCCC2)nc2ccccc12)NCc1ccc2c(c1)OCO2	-4	13µM*	-19%	0	?	?
COc1ccc(-[n+]2c(-c3ccccc3)cc(-c3ccc(C)cc3)cc2-c2ccccc2)cc1	-15	?	0.93µM*	-9	?	145%
Cc1cc(C(=O)N/N=C2\CC(=O)c3ccccc32)c(C)n1-c1ccccc1	65*	?	-48%	35*	?	?
O=C(CN1CCCCC1)Nc1ccc(S(=O)(=O)NC2CCCCC2)cc1	-13	?	8%	-5	-15%	/
Oc1cccc2ccc(/C=C/c3ccccc3Br)nc12	83*	?	0%	62*	?	?
COc1cccc(CN(C)Cc2cc(=O)oc3cc(O)c(Cl)cc23)c1	-6	/	/	-1	/	-1%

Bioassay records (PubChem)
